ROC1-CUL1 inh: inhibitors of human ROC1-CUL1 ubiquitin ligase activity. P62877+Q13616. in vitro K48 di-Ub FRET, acceptor:donor ratio, 45 min. inhibition, % at 10 µM. 140,000 compounds, 0.6% hits. AID 1347404; in the data active = inhibition above about 25%
Target sequence (P62877 whole entry, looked up): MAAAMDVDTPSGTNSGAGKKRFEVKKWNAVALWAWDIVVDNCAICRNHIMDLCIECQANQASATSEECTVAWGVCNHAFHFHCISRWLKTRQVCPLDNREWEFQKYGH
Target sequence (Q13616 whole entry, looked up): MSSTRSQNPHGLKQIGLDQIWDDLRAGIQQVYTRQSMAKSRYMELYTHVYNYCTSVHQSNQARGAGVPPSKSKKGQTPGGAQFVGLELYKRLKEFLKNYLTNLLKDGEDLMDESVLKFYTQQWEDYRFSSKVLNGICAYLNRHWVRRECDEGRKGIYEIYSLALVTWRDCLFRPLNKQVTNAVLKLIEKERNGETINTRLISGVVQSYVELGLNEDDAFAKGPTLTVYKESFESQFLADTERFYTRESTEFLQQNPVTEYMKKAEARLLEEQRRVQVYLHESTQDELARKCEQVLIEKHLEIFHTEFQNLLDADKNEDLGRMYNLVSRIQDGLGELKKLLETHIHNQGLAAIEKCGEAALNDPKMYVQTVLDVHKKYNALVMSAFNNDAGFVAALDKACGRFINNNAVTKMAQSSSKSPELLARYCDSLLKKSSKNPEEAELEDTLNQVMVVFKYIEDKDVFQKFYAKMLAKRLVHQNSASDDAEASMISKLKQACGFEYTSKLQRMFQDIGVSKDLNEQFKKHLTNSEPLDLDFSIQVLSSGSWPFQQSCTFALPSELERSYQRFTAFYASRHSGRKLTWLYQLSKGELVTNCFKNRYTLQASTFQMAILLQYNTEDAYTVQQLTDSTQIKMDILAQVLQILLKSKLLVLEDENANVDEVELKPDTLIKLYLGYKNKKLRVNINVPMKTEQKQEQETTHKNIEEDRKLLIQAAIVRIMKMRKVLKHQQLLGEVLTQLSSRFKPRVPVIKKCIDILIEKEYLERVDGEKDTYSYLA
Each line names hits and unclear results; the compound was inactive in the other large screens. The sample as a whole holds a higher share of hits than the screen did.

O=C1NC(=Nc2cccc(C(F)(F)F)c2)S/C1=C\c1cc(O)c(O)c(Br)c1	ROC1-CUL1 inh 30
COc1ccc(C(=O)N2CCC(C)CC2)cc1S(=O)(=O)N1CCCCC1	none
Cc1c(C(C)NC(=O)C2=CC(=O)CC(C)(C)O2)cnn1-c1ccccn1 (stereo not drawn)	none
O=C1N(c2ccccc2)CSC2=NC3CCCCC3N12 (stereo not drawn)	none
CC(OC(=O)c1cc(Br)c(N)c(Br)c1)C(=O)c1ccccc1 (stereo not drawn)	none
CC(=O)Oc1ccc(-n2c(C)cc(/C=C3\C(=O)N(c4ccccc4)N=C3C)c2C)cc1	none
O[C@@H]1CN(Cc2ccc3c(c2)OCCO3)CC[C@H]1N1CCCCCC1	none
O=C(OC(C(=O)c1ccccc1)c1ccccc1)c1ccc2c(c1)-c1ccccc1C2=O (stereo not drawn)	none
CC(C)c1cccc(OC/C=C/CN2CCOCC2)c1	none
COc1ccc(/C=C2\COc3ccccc3C2=O)cc1OC	none
Cc1cc(C(F)(F)F)n2nc(N)c(N=Nc3cccc(C(F)(F)F)c3)c2n1	none
Cc1ccc2c(c1)C(=O)/C(=C/c1cccs1)CO2	ROC1-CUL1 inh 73
CCc1ccc(S(=O)(=O)Nc2cc(SCC(=O)O)c(O)c3ccccc23)cc1	ROC1-CUL1 inh 108
O=C1NN(c2ccc(Br)cc2)C(=O)/C1=C\C=C\c1ccco1	none
CSC1=NC(=O)C(C(c2ccc(Cl)cc2)C2C(=O)N=C(SC)NC2=O)C(=O)N1 (stereo not drawn)	none
Cc1[nH]n(-c2ccccc2)c(=O)c1C(c1ccc(OCc2ccc(F)cc2)cc1)c1c(C)[nH]n(-c2ccccc2)c1=O	none
COc1ccccc1C(=O)N1CCN(c2ccc(Cl)cc2)CC1	none
CC1=NN(c2ccc(S(N)(=O)=O)cc2)C(=O)/C1=C\c1ccc(N(C)C)c(Br)c1	ROC1-CUL1 inh 68.0
CCOc1cc(/C=C2/C(=O)NN(c3ccc(Cl)cc3)C2=O)cc(I)c1OC	ROC1-CUL1 inh 39
COc1ccccc1C1CC(c2ccccc2)=NN1c1ccccc1 (stereo not drawn)	none
Cc1ccc(-c2nn3c(N)c(C#N)nnc3c2Cl)cc1	ROC1-CUL1 inh 94.1
Cc1cc(Nc2cc3ccccc3cc2O)n2ncnc2n1	none
COc1cc(/C=C2\C(=O)NN(c3ccccc3)C2=O)cc(Br)c1OCCCOc1ccccc1	none
CCOc1ccc(S(=O)(=O)Nc2cc(SCC(=O)O)c(O)c3ccccc23)cc1	ROC1-CUL1 inh 43
c1ccc(-c2ccc(CNc3cc(C4CCCNC4)ncn3)s2)nc1 (stereo not drawn)	none
O=C(Nc1ccc(-c2cccc(F)c2)cc1)C1CCCN(Cc2nccs2)C1 (stereo not drawn)	none
S=C(NCCc1ccccn1)c1ccccc1	none
CC(=O)Nc1ccc(N2N=C(C)/C(=C/c3ccccc3)C2=O)cc1	ROC1-CUL1 inh 41
CCOC(=O)c1ccc(-c2ccc(/C=C3/C(=N)N4N=C(c5ccc(C)cc5)SC4=NC3=O)o2)cc1	none
Nc1c(C(=O)Nc2ccccc2C(=O)O)sc2nc3c(cc12)CCCCCC3	none
Cc1ccc(N2NC(=O)/C(=C/c3cc4c(cc3Cl)OCO4)C2=O)cc1C	ROC1-CUL1 inh 65
CCOC(=O)c1ccc(NC(=O)CSc2ncnc3sc(C)c(C)c23)cc1	none
Cn1cc(-c2nc(-c3ccccc3)c(-c3ccc([N+](=O)[O-])cc3)[nH]2)c2ccccc21	none
COc1ccc(CC2(CCC(=O)NC3CCCCCC3)CCC(=O)N2)c2ccccc12 (stereo not drawn)	none
COCCC(=O)Nc1cc(C(=O)NC2CCS(=O)(=O)C2)cc2nc(-c3ccccc3)n(C)c12 (stereo not drawn)	none
CCc1ccccc1NC(=O)c1ccc([N+](=O)[O-])o1	none
CN=C1CC=C(Br)C=C(C(=O)/C=C/c2ccc(Cl)cc2Cl)C1=O	none
COc1ccc(S(=O)(=O)Nc2ccc(-c3cn4ccsc4n3)cc2)cc1C	none
Cc1cc(C)n(C(=O)/C=C/c2ccco2)n1	none
CCCC(C(=O)O)N1C(=O)/C(=C/C(C)=C/c2ccccc2)SC1=S (stereo not drawn)	ROC1-CUL1 inh 28.7
CCOc1ccc(C2C(C(=O)c3cc4ccccc4o3)C(=O)C(=O)N2c2nnc(SCc3ccccc3F)s2)cc1OC (stereo not drawn)	none
N#CC1C(=N)Oc2n[nH]c(-c3ccc(-c4ccccc4)cc3)c2C1c1ccccn1 (stereo not drawn)	ROC1-CUL1 inh 30.8
O=C(c1ccccc1)c1c(-c2ccccc2)c(Cc2ccccc2)c(-c2ccccc2)n(-c2ccccc2)c1=S	none
Cc1cc(O)ccc1NC(=O)COc1cccc2ccccc12	none
COc1cc2c(c(OC)c1)C(=O)C2	none
COc1ccccc1NC(=O)COc1cccc2ccccc12	none
CC1(C)CC(=O)C2C(=Nc3ccc4ccccc4c3C2c2ccccc2OCc2ccccc2)C1 (stereo not drawn)	none
Cc1ccc(N2C(=O)NC(=O)C(C=Nc3ccc(O)c(C(=O)O)c3)C2=O)cc1 (stereo not drawn)	none
CN1C(=O)C(=NC2CCCCC2)C2c3ccccc3C(=O)c3cccc1c32 (stereo not drawn)	none
CC(=O)Nc1ccc(-n2c(C)ccc2C)cc1	none
CCn1nnnc1NCc1ccc(Cl)c(Cl)c1	none
Cc1ccccc1Cn1nnc2c1C(=O)c1ccccc1C2=O	none
N#Cc1c(-c2ccccc2)cc(-c2cccs2)nc1SCCN1CCOCC1	none
CCOC(=O)CN(C)C(=O)c1cc(COc2c(F)cccc2F)on1	none
CS(=O)(=O)N(Cc1ccccc1Cl)c1ccc(C(=O)N2CCN(c3ccccc3F)CC2)cc1	none
CN1CCCCC1(C)C#CC(O)(c1ccccc1)c1ccccc1 (stereo not drawn)	none
COc1cc(/C=C2\C(=O)NN(c3ccccc3)C2=O)cc(Cl)c1OCc1ccc(Cl)c(Cl)c1	ROC1-CUL1 inh 57
CC(CCc1nc2ccccc2o1)C1CCC2C3CC[C@@H]4CC(OCCC(=O)O)CC[C@]4(C)C3CC[C@]12C (stereo partly drawn)	ROC1-CUL1 inh 39.5
Cc1nonc1C(=O)N=Nc1c2ccccc2c2nc3no[nH]c3nc12	ROC1-CUL1 inh 44.6
CC(=O)c1nn(-c2ccc(Br)cc2)cc1C(=O)c1cccc2ccccc12	none
COc1ccc(/C=C2\C(=O)NN(c3ccc(Cl)cc3)C2=O)cc1OC	none
O=[N+]([O-])c1ccc(S(=O)(=O)c2cccc(C(F)(F)F)c2)nc1	none
CN(Cc1cnn(C)c1)C(=O)CC(c1cccc(O)c1)c1ccccc1Cl (stereo not drawn)	none
CCOc1cc(C2C(C(=O)c3cc4ccccc4o3)C(=O)C(=O)N2c2nnc(SCc3cccc4ccccc34)s2)ccc1O (stereo not drawn)	none
N#C[C@H]1[C@H](C#N)C1(c1ccccc1)c1ccccc1	none
O=C1C(=O)N(c2nnc(SCc3ccc(Cl)cc3)s2)C(c2cccc(O)c2)C1C(=O)c1cc2ccccc2o1 (stereo not drawn)	none
Cc1cc(NS(=O)(=O)c2ccc(NC(=O)C34CC5CC(C3)CC(n3cnc(Cl)n3)(C5)C4)cc2)no1	none
CCOc1ccccc1/C=C1\SC(=Nc2ccc(C(=O)OC)cc2)N(C)C1=O	none
Cn1c2ccccc2c2nsnc21	none
Cc1ccc(N=C2C(=O)N(C)c3cccc4c3C2c2ccccc2C4=O)cc1 (stereo not drawn)	none
NS(=O)(=O)c1ccc(N=C2CC(=O)Oc3ccccc32)cc1	none
CN1C(=O)N(C)C2(O)c3ccccc3C(=O)C12O (stereo not drawn)	none
COc1ccc(C(=O)Nc2ccc3c(c2)C(=O)N(C2CCCCC2)C3=O)cc1	none
CC1CCN(C(=O)c2c(Cl)ccc(Cl)c2Cl)CC1	none
COc1cc(/C=C2/C(=O)NN(c3ccc(C)c(Cl)c3)C2=O)ccc1OCc1ccccc1	none
COc1ccc(Cc2nc3ccc(C(=O)NC4CCOCC4)cc3o2)cc1	none
COc1cc(C2c3c(n[nH]c3C)OC(=N)C2C#N)ccc1OCc1c(C)cc(C)cc1C (stereo not drawn)	none

Screening data as filed in PubChem.
